# PubChem BioAssay (NCI)
# Where “and” joins values, the source holds several entries; their conditions need not be identical. Equal values may be shown once. The panel holds about 79,000 compounds, 15% with a hit somewhere; the sample as a whole holds those more often. A structure can be active in one record and inactive in another. Calls of active or inactive are those of the source. No stated cut-off is given here; in the data, active means growth inhibition above about 70%; inactive means the rest.
# Assays:
# [1] = NCI Yeast Anticancer Drug Screen. Data for the rad50 strain (AID 155);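 further: 0% = growth of vehicle-only cultures of the same strain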; settings: S. cerevisiae rad50 strain growth inhibition, stronger effect = higher value
# Procedure, shortened: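 Inhibition values express reduced yeast growth in compound-treated cultures relative to vehicle-treated controls.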
# [2] = NCI Yeast Anticancer Drug Screen. Data for the mec2-1 strain (AID 157); settings: S. cerevisiae mec2-1 strain, stronger effect = higher value
# Procedure, shortened: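 Each compound was tested on mec2-1 yeast, a strain altered in DNA damage repair or cell cycle control. Growth inhibition is reported relative to vehicle.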
# [3] = NCI Yeast Anticancer Drug Screen. Data for the sgs1 mgt1 strain (AID 161);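 further: 0% = growth of cultures given vehicle only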; settings: S. cerevisiae sgs1 mgt1 strain, stronger effect = higher value
# Procedure, shortened: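 Read-out: growth inhibition vs vehicle controls. Cells: mutant yeast strain deficient in DNA damage repair.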
# [4] = NCI Yeast Anticancer Drug Screen. Data for the cln2 rad14 strain (AID 165);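 further: 0% = growth equal to vehicle treated cultures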; settings: S. cerevisiae cln2 rad14 strain, stronger effect = higher value
# Procedure, shortened: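 Test compounds were added to cln2 rad14 yeast cultures; inhibition of growth was then determined by comparison with vehicle treatment.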
# [5] = NCI Yeast Anticancer Drug Screen. Data for the bub3 strain (AID 167); settings: S. cerevisiae bub3 mutant strain, stronger effect = higher value
# Procedure, shortened: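 Steps: expose the mutant yeast strain to compound; grow alongside vehicle-treated cultures; measure growth; express inhibition against the vehicle cultures.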
# [6] = NCI Yeast Anticancer Drug Screen. Data for the mlh1 rad18 strain (AID 175); settings: S. cerevisiae mlh1 rad18 strain growth inhibition, stronger effect = higher value
# Procedure, shortened: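 Inhibition values reflect reduced growth of mutant yeast versus vehicle-treated controls following compound exposure; the mutations affect DNA damage repair.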
# [7] = at 5.0 µM (retest, dose inferred, filed as 0.5)
# [8] = at 50.0 µM (retest, dose inferred, filed as 5.0)
Compound,"growth inhibition [1, 7]","growth inhibition [1, 8]",growth inhibition ([1]; at 50.0 µM),"growth inhibition [2, 7]","growth inhibition [2, 8]",growth inhibition ([2]; at 50.0 µM),"growth inhibition [3, 7]","growth inhibition [3, 8]",growth inhibition ([3]; at 50.0 µM),"growth inhibition [4, 7]","growth inhibition [4, 8]",growth inhibition ([4]; at 50.0 µM),"growth inhibition [5, 7]","growth inhibition [5, 8]",growth inhibition ([5]; at 50.0 µM),"growth inhibition [6, 7]","growth inhibition [6, 8]",growth inhibition ([6]; at 50.0 µM)
CN(C)CC1CC2C3CC=C4CC(O)CCC4(C)C3CCC2(C)C1=O (centres undefined),-9% (inactive),78% (active),88% (active),-1% (inactive),85% (active),37.4% (inactive),-5% (inactive),86% (active),92.2% (active),4% (inactive),64% (inactive),29.1% (inactive),-23% (inactive),90% (active),79% (active),-12% (inactive),91% (active),92.5% (active)
Cc1cc(N(C)C)c2ccccc2[n+]1CCCCCCCCCC[n+]1c(C)cc(N(C)C)c2ccccc21,92% (active),98% (active),89.1% (active),98% (active),99% (active),91.8% (active),95% (active),99% (active),88.8% (active),87% (active),96% (active),91% (active),94% (active),98% (active),89.5% (active),97% (active),99% (active),91.8% (active)
CC(=O)C1CCC2C3CCC4=CC(=[N+]5CCCCC5)CCC4(C)C3CCC12C (centres undefined),98% (active),74% (active),95.4% (active),100% (active),95% (active),96.4% (active),97% (active),95% (active),97.5% (active),99% (active),87% (active),91.7% (active),99% (active),93% (active),93.5% (active),99% (active),92% (active),95.8% (active)
CC(=O)O.CC(=O)[O-].CC(=O)[O-].[Co+3].[NH-]CC[NH-].[NH-]CC[NH-],-5% (inactive),94% (active),23.3% (inactive),-5% (inactive),98% (active),10.3% (inactive),2% (inactive),97% (active),-3.35% (inactive),-4% (inactive),96% (active),31.6% (inactive),38% (inactive),98% (active),-1.65% (inactive),-7% (inactive),97% (active),4.05% (inactive)
O=C(CBr)OCc1ccccc1,96% (active) and 98% (active),99% (active),99.5% (active),98% (active) and 99% (active),99% (active) and 100% (active),99.8% (active),97% (active) and 100% (active),99% (active) and 100% (active),99.7% (active),84% (active) and 93% (active),99% (active),99.4% (active),97% (active) and 99% (active),99% (active),99.4% (active),99% (active),99% (active),99.4% (active)
c1cnc2c(c1)ccc1cccnc12,58% (inactive) and 14% (inactive),97% (active) and 99% (active),99.5% (active) and 99.2% (active),32% (inactive) and 27% (inactive),99% (active),99.2% (active) and 98.9% (active),50% (inactive) and 13% (inactive),98% (active),98.3% (active) and 99% (active),6% (inactive) and -24% (inactive),98% (active) and 90% (active),98% (active) and 96.2% (active),42% (inactive) and 4% (inactive),98% (active) and 99% (active),98.8% (active) and 99% (active),52% (inactive) and 17% (inactive),97% (active) and 98% (active),98.8% (active)
N=C(N)SCc1ccc(Cl)c2ccccc12 (tested in a mixture with another compound),12% (inactive) and 8% (inactive),94% (active) and 60% (inactive),98.8% (active) and 90% (active),1% (inactive) and -15% (inactive),58% (inactive) and 35% (inactive),98.6% (active) and 89.5% (active),-6% (inactive) and -9% (inactive),93% (active) and 51% (inactive),98.5% (active) and 92.5% (active),-40% (inactive) and -1% (inactive),94% (active) and 38% (inactive),94.8% (active) and 57% (inactive),-21% (inactive) and -5% (inactive),72% (active) and 66% (inactive),98.2% (active) and 92.8% (active),2% (inactive) and -3% (inactive),91% (active) and 88% (active),98.7% (active) and 96% (active)
Oc1c(Cl)cc(-c2cc(Cl)c(O)c(Cl)c2)cc1Cl,95% (active),94% (active),84.2% (active),96% (active),97% (active),89% (active),89% (active),97% (active),89.7% (active),57% (inactive),98% (active),87.6% (active),92% (active),96% (active),86.7% (active),99% (active),99% (active),84.9% (active)
